Compound activity from PubChem BioAssay.
Hits are enriched below; roughly 4.9% of the tested compounds scored in any of these assays.
Platelet DG rel: inhibitors of platelet dense granule secretion, primary screen, cell-based, MLPCN, human platelets; human platelet-rich plasma, SFLLRN dense granule ATP release, luminescence; inhibition, %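 (compounds screened at 7.5 µM in platelet-rich plasma)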; hit rate 0.22% among 300,000; AID 1663, 2009;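 active means mean replicate score, as percent of positive control, at or above 50; inconclusive means mean below 50 but at least one replicate at or above 50; inactive means mean and every replicate below 50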
HSP90 refold inh: HSP90 inhibitors, primary screen, cell lysate, luminescence; Heat shock protein HSP 90 (rabbit reticulocyte lysate; luciferase refolding); Rabbit reticulocyte lysate, luciferase refolding luminescence, 3 h; inhibition, % at 5.6 µM; hit rate 0.91% among 290,000;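 active means inhibition above the screen-wide mean plus 3 SD, computed separately per campaign, cut at about 16% in these data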;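 further: inhibitors lower the luminescence because luciferase stays unfolded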
HSF1 inh: HSF1 inhibitors in luciferase reporter cells, primary screen, cell-based, NIH3T3, luminescence | NIH3T3-HGL HSE-luciferase, MG132-induced, luminescence 8 h; stronger effect = lower value | activity change, negative = inhibition, % at 7.5 µM (by protocol) | hit rate 0.77% among 300,000 | AID 2098, 2009;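 active means more than half of replicate wells show activity change below -50%, luminescence cut by over half; inconclusive means some wells, but at most half, below -50%; inactive means no replicate well below -50%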;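 further: luciferase reports HSF-1 transcriptional activity via heat shock element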
MPTP inh: mitochondrial permeability transition pore inhibitors, primary screen, biochemical, isolated mouse mitochondria, absorbance | Ca2+ swelling absorbance, 30 min | AID 602449, 2012 | inhibition, % at 10 µM | hit rate 1.4% among 360,000;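 active means inhibition of 50% or more, scaled per plate between neutral and stimulator controls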
dFosB activator: activators of delta FosB homodimer, primary screen, biochemical, fluorescence polarization, TAMRA-CDK5 oligo, single point; Protein FosB (Mus musculus), P13346; purified delta FosB; percent of positive-control signal above neutral wells; activation, % at 25 µM; hit rate 0.99% among 340,000; AID 493131, 2011;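 active means mean activation above about 17%, with every replicate also reaching it, limit read from the data, passing the limit was not always enough; inconclusive means only one of the two conditions met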
Target sequence (P13346 whole entry, looked up): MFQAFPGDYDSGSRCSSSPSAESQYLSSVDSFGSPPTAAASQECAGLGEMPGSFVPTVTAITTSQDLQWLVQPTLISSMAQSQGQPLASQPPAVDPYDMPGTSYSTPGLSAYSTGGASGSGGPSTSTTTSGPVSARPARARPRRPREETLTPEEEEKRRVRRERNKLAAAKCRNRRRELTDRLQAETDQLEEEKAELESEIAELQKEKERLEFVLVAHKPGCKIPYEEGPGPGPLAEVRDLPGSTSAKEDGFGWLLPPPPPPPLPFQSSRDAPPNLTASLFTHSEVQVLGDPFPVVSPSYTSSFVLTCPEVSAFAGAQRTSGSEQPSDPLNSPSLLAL
HSF-1 act: HSF-1 activators, primary screen, NIH3T3-HGL cells, MG132 stress, luminescence, single point; activation, % at 9 µM; NIH3T3-HGL HSF-1 luciferase reporter, 8 h; 100% = twice DMSO control signal; hit rate 1.7% among 300,000;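 active means mean replicate activation of at least 50% with a set share of replicates each reaching 50%; inconclusive means only one of those two conditions met; inactive means mean below 50% and too few replicates reaching it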
Rh123 counter: fluorescence retest of MPTP screen hits in isolated mitochondria, single concentration | AID 624504, 2012 | hit rate 78% among 5,000 | shares compounds with MPTP inh | inhibition, % at 10 µM | membrane potential, Rhodamine 123 fluorescence; in the data active means inhibition above about 22%
MPTP abs DR: mitochondrial permeability transition pore inhibitors, dose response, biochemical, absorbance, uHTS hits; shares compounds with MPTP inh; hit rate 58% among 780; isolated mitochondria swelling; IC50, µM; in the data active means IC50 below about 20 µM
MPTP counter DR: fluorescent counter-screen in isolated mitochondria, dose response, counter-screen for MPTP inhibitor project, biochemical, fluorescence, uHTS hits; shares compounds with MPTP inh; isolated mitochondria counterscreen, fluorescence read-out; IC50, µM; hit rate 49% among 780; in the data active means IC50 below about 80 µM
Of the large screens only hits and unclear results are named; the others gave an inactive call (follow-up assays come after a bar, where shown).

COc1ccc(-c2nnc(SCC(=O)O)n2Cc2ccccc2)cc1	none
CCOC(=O)C1CCN(C/C=C/c2ccccc2[N+](=O)[O-])CC1	none
CCCC[C@H](CN[C@@H](CNC)[C@H](C)CC)NCCC12CCC(CC1)C2	MPTP inh 100 | Rh123 counter inactive | MPTP abs DR 6.1 | MPTP counter DR inactive
C[C@H](CO)N1C[C@H](C)[C@@H](CN(C)C(=O)c2ccc3ccn(C)c3c2)OCc2cn(nn2)CCCC1=O	none (no result: Platelet DG rel, HSP90 refold inh, HSF1 inh, dFosB activator, HSF-1 act)
Cc1nc(C)c(C(=O)NNS(=O)(=O)c2ccc3ccccc3c2)s1	MPTP inh 88.9 | Rh123 counter 62.3
O=C(NNC(=O)c1cccnc1)Nc1ccc([N+](=O)[O-])cc1	MPTP inh 102.1 | Rh123 counter 101.6
COc1ccc(CNS(=O)(=O)c2ccc3c(c2)CC(C)N3C(=O)C2CC2)cc1 (configuration not stated)	MPTP inh 99 | Rh123 counter 88
CCOC(=O)c1sc(NC(=O)c2cccc(S(=O)(=O)N3CCc4ccccc43)c2)c(C#N)c1C	MPTP inh 91 | Rh123 counter 86
C=CCn1c(C)cc(C(=O)COC(=O)c2cncc(Br)c2)c1C	none (no result: Platelet DG rel, HSP90 refold inh, HSF1 inh, HSF-1 act)
COCC(=O)O[C@]1(CCN(C)CCCc2nc3ccccc3[nH]2)CCc2cc(F)ccc2[C@@H]1C(C)C	MPTP inh 92.9 (no result: HSP90 refold inh) | Rh123 counter inactive
Fc1cccc(F)c1/C=C/c1ccc2ccccc2n1	none
Oc1c(Cl)cc(Cl)cc1/C=C/c1ccc2cccc(O)c2n1	MPTP inh 98 | Rh123 counter 74
CN(Cc1ccccc1)c1nc(-c2cccc([N+](=O)[O-])c2)nc2ccccc12	MPTP inh 67.0 | Rh123 counter inactive | MPTP abs DR 19.1 | MPTP counter DR inactive
COc1ccc(C(=O)/C(C#N)=N/Nc2cccc([N+](=O)[O-])c2)cc1	MPTP inh 94 | Rh123 counter 81
CCOc1ccc(NC(=O)CN(C)C(=O)c2sc3ccccc3c2Cl)cc1OCC	none (no result: HSP90 refold inh)
O=C(NC(Nc1nc2ccc([N+](=O)[O-])cc2s1)(C(F)(F)F)C(F)(F)F)c1cccnc1	MPTP inh 87 | Rh123 counter 97
COc1ccc(C)cc1NC(=O)c1ccccc1NS(=O)(=O)c1ccc(Cl)s1	MPTP inh 88.1 | Rh123 counter 61.0
O=Nc1c2cc(-c3ccccc3)[nH]nc-2c2ccccc12	Platelet DG rel inconclusive
O=C(OCC(O)C(O)C(O)COC(=O)c1ccccc1)c1ccccc1 (configuration not stated)	none (no result: Platelet DG rel, HSP90 refold inh, HSF1 inh, HSF-1 act)
COc1ccc(NC(=O)c2cc(-c3cc(OC)c(OC)c(OC)c3)nc3ccccc23)cc1OC	none
c1ccc(C(Cc2nc(-c3ccncc3)no2)c2ccccc2)cc1	MPTP inh 78 | Rh123 counter 72
Cn1nc(C(C)(C)C)cc1C(=O)NCc1ccc2c(c1)OCO2	MPTP inh 101 | Rh123 counter 105
Cc1ccc(CNC(=O)COc2ccc(S(=O)(=O)N3CCOCC3)cc2)cc1	none (no result: HSP90 refold inh)
O=C(Cc1n[nH]c(=O)c2ccccc12)Nc1cc(C(F)(F)F)ccc1-n1cncn1	none (no result: Platelet DG rel, HSP90 refold inh, HSF1 inh, HSF-1 act)
C=CC[n+]1ccn(-c2nc3ccccc3nc2[N-]S(=O)(=O)c2cccs2)c1	none
CC1(C(=O)Nc2ccc3c(c2)OCCO3)CN(S(C)(=O)=O)CC(=O)N1C1CCCCCC1 (configuration not stated)	none (no result: Platelet DG rel, HSP90 refold inh, HSF1 inh, dFosB activator, HSF-1 act)
COc1ccc(Cl)cc1N(C(=O)Nc1cccc(Cl)c1)C1=NCC(C)S1 (configuration not stated)	MPTP inh 92 | Rh123 counter 89
O=C(Nc1ccccc1)Nc1csc2ccccc12	MPTP inh 83.6 (no result: dFosB activator) | Rh123 counter 85.3
Cc1cn2c(N)c(C=C3C=C(Cl)C(=O)C(Cl)=C3)c(=O)nc2s1	MPTP inh 87 | Rh123 counter 83
CCOC(=O)/C(=C\Nc1ccccc1C(F)(F)F)Sc1ncc(C(F)(F)F)cc1Cl	MPTP inh 95 | Rh123 counter inactive | MPTP abs DR inactive | MPTP counter DR inactive
Cc1c(N/N=C(\C#N)C(=O)c2ccccc2)c(=O)n(-c2ccccc2)n1C	none
